Bioassay records as filed in PubChem BioAssay.
VP16 counter: VP16 counterscreen qHTS for inhibitors of ROR gamma transcriptional activity; Drosophila S2 Gal4-VP16 UAS-luciferase, luminescence, 20 h; Potency, µM (top dose mostly 53.6 µM), without a hit: at the highest dose activity, negative = inhibition, hits mostly inhibitors; 310,000 tested, 3.5% active;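 note: Gal4-VP16 expression switched on by copper sulfate through the metallothionein promoter; nearly all actives have a fitted effect of over 50% in size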
RORgamma inh: qHTS for inhibitors of ROR gamma transcriptional activity. Potency, µM (series often up to 53.6 µM), for inactives: top-dose activity change, negative = inhibition, most hits filed as inhibitors. Drosophila S2 Gal4-RORgamma UAS-luciferase reporter, 20 h. 310,000 tested, 5.4% active. AID 2551, 2010. Nuclear receptor ROR-gamma (Mus musculus), P51450; note: nearly all actives have a fitted effect of over 60% in size
Target sequence (P51450 whole entry, looked up, the tested form may be a part): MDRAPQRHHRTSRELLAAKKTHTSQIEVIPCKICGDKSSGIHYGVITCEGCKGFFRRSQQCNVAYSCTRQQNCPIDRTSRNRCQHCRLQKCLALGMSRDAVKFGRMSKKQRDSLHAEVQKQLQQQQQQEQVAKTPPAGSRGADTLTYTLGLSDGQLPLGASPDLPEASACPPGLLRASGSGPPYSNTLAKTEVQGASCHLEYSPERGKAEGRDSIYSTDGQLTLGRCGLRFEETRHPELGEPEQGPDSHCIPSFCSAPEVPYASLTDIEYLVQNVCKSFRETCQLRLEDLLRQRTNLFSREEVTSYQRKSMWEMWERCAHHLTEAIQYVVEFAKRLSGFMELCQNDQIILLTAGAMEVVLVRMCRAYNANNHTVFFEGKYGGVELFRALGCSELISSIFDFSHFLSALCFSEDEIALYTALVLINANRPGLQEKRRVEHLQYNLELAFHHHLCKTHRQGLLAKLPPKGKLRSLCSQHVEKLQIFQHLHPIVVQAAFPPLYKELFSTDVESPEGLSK
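ROR gamma transcriptional activity was tracked as Gal4-UAS luciferase output in stably transfected Drosophila Schneider cells, with compound added 1 hr before 700 uM copper sulfate induction and a 20 hr ambient-temperature incubation.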
12-LOX inh: Primary qHTS assay for inhibitors of human arachidonate 12S-lipoxygenase (ALOX12): Round 2 | Polyunsaturated fatty acid lipoxygenase ALOX12 (Homo sapiens), P18054 | purified 12hLO, xylenol orange hydroperoxide absorbance | Potency, µM (titrated, usually from 108 µM), for inactives: top-dose activity change, negative = inhibition, actives largely listed as inhibitors | 580,000 tested, 1.1% active | AID 1671190, 2021
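Purified human 12hLO at 150 nM in 25 mM Hepes, 0.01% Triton X-100, pH 7.0, preincubated 15 min at room temperature with compound. Reaction started with 40 uM arachidonic acid, 30 min at room temperature. Hydroperoxide measured by Fe-xylenol orange, 573/405 nm absorbance ratio.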
DT40 TDP1 CPT: qHTS for Inhibitors of human tyrosyl-DNA phosphodiesterase 1 (TDP1): qHTS in cells in presence of CPT; 420,000 tested, 12% active; Potency, µM (highest dose often 46.2 µM), inactives show at the top dose activity change, negative = growth inhibition, most hits filed as inhibitors; chicken DT40 Tdp1-/-;hTDP1 cells + 20 nM CPT, ATP luminescence, 48 h; note: nearly all actives have a fitted effect of over 55% in size
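Cell growth measured by CellTiter-Glo luminescence after a minimum 48 h, 37 C compound exposure with 20 nM CPT in Tdp1-knockout DT40 cells stably expressing hTDP1, seeded 400/well; qHTS titration format.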
DT40 TDP1 no CPT: qHTS for Inhibitors of human tyrosyl-DNA phosphodiesterase 1 (TDP1): qHTS in cells in absence of CPT; DT40 Tdp1-/- hTDP1 cells, no CPT, ATP luminescence, 48 h; Potency, µM (doses to about 46.2 µM), for inactives: top-dose activity change, negative = growth inhibition, actives largely listed as inhibitors; 420,000 tested, 15% active; AID 686978, 2013; note: nearly all actives have a fitted effect of over 55% in size
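Chicken DT40 Tdp1-/- cells stably complemented with human TDP1 were seeded at 400 cells/well with DMSO in place of 20 nM camptothecin. After compound pinning, cells grew at least 48 hr at 37 °C; viability read by CellTiter-Glo luminescence.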
ELG1 repair inh: qHTS screen for small molecules that inhibit ELG1-dependent DNA repair in human embryonic kidney (HEK293T) cells expressing luciferase-tagged ELG1. HEK293T ELG1-luciferase reporter, luminescence, 16 h; DNA damage induced by 5-fluorouridine. Potency, µM (doses to about 46.1 µM), for inactives: top-dose activity change, negative = inhibition, hits mostly inhibitors. 330,000 tested, 2.3% active. AID 504467, 2011; note: nearly all actives have a fitted effect of over 55% in size
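Overnight (16 hr) co-exposure of 2,000 cells/well to 5-fluorouridine and compound at 37 °C preceded detection. Luciferase was quantified via ONE-Glo luminescence; loss of signal denotes inhibition.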
Starred values were filed as active, the others as inactive; ? = inconclusive; . = no result given; [ ] = dose if it differs, or a comment. This is a sample that favours compounds with a hit; in the whole collection about 15% have one here. Calls come from the whole dose curve; as a rule, active = well fitted curve in the direction sought with a large enough effect; inconclusive = small, poorly fitted or top-dose-only effect, or another doubt; inactive = no such curve, though single readings can be large; an effect the other way counts as inactive or inconclusive. % is set by controls: 0 for no effect and ±100 for the full control effect; potency is the fitted concentration of half-maximal effect.

SMILES | VP16 counter | RORgamma inh | 12-LOX inh | DT40 TDP1 CPT | DT40 TDP1 no CPT | ELG1 repair inh
Cc1ccc(S(=O)(=O)c2c(COC(=O)c3ccc(Cl)cc3)c(-c3ccccc3)nn2C)cc1 | 5% | 5% | 0% | 16µM* | ? | -14%
CCCN(CC1CCOC1)C(=O)NCc1ccc(F)cc1 (stereo not drawn) | . | . | -14% | . | . | .
CCOc1ccc(NC(=O)NC(C)CC)cc1 (stereo not drawn) | -6% | 0% | 0% | ? | 18µM* | ?
Cc1cccnc1NC(=S)NC(=O)c1oc2ccccc2c1C | 6.3µM* | 2µM* | ? | -3% | -22% | ?
O=C(NCc1ccc(C(F)(F)F)cc1)c1n[nH]c2c1CCCC2 | . | . | 95% | . | . | .
CCc1nnc(NC(=O)c2c(-c3ccccc3)noc2C)s1 | 3% | ? | 9% | -22% | -7% | 4%
CCCCCCn1c(CN2CCN(c3ccccc3)CC2)nc2c1c(=O)n(C)c(=O)n2C | . | . | 2% | . | . | .
CC(=O)N1CCCc2cc(S(=O)(=O)N3CCC(C(=O)NCc4ccc(N(C)C)cc4)CC3)ccc21 | . | . | 15% | ? | ? | .
Cc1ccccc1N1CCN(C(=S)c2ccc([N+](=O)[O-])cc2)CC1 | 0% | 15% | -19% | ? | ? | -17%
O=C(CC(c1ccc(Cl)cc1)S(=O)(=O)c1ccccc1)c1ccc(F)cc1 (stereo not drawn) | . | . | 2% | . | . | .
COc1ccc(OC)c(CNC(=O)C2Cn3cccc3C(=O)N2)c1 (stereo not drawn) | . | . | 22% | . | . | .
COc1cccc(Cn2c(=O)cnc3cnc(Oc4cccc(Cl)c4)nc32)c1 | 21% | -1% | -17% | ? | ? | .
CC(=O)Nc1cccc(NC(=O)c2cc(-c3cccnc3)nc3ccc(Br)cc23)c1 | ? | ? | -1% | 18µM* | 18µM* | ?
CN(C)C(=O)N1CCC(C(=O)NCc2ccc3c(c2)OCO3)CC1 | 3% | 0% | 17% | 7% | -6% | 0%
CN(C(=O)CSc1ncnc2sc(-c3ccccc3)cc12)C1CCS(=O)(=O)C1 (stereo not drawn) | ? | 11µM* | -6% | ? | ? | ?
CNC(=O)c1ccc(-c2cc3onc(-c4ccccc4)c3c(=O)n2C)cc1 | . | . | ? | 18µM* | 23µM* | ?
Cc1ccc(CNS(=O)(=O)c2ccc(F)c(C(=O)Nc3ccc(C)c(F)c3)c2)cc1 | . | . | -24% | -14% | -10% | .
CC(C)c1ccc(CN2CCCC(O)(CNCCN3CCNCC3)C2=O)cc1 (stereo not drawn) | . | . | 59% | . | . | .
CCOC(=O)c1c(-c2ccc(C)o2)csc1NC(=O)CN1CCOCC1 | -1% | 13% | -12% | 16µM* | 16µM* | -29%
COc1cccc(-c2cnc3c(NC=O)cc(-c4ccoc4)cn23)c1 | . | . | ? | 13µM* | 15µM* | .
O=c1[nH]nc2n1CCN(Cc1ccc(F)c(Br)c1)CC2 | . | . | 63% | . | . | .
COc1ccc(C2CC(c3ccc4ccccc4c3OC(C)=O)=NN2C(=O)/C=C/c2ccccc2)cc1 (stereo not drawn) | -2% | -4% | ? | ? | ? | 2%
O=C1c2cc(N3CCOCC3)nc(-c3ccccc3Oc3ccccc3)c2CN1C1COC1 | . | . | -2% | . | . | .
O=C(Nc1ccc(Br)cc1F)c1ccc2c(c1)N(Cc1ccccc1)C(=O)CS2=O (stereo not drawn) | 7% | 43% | -2% | 9.2µM* | 13µM* | -8%
O=C(C[n+]1ccccc1)Nc1ccccc1Br | 2.8µM* | 1.3µM* | ? | 2% | -10% | -15%
SMILES | VP16 counter | RORgamma inh | 12-LOX inh | DT40 TDP1 CPT | DT40 TDP1 no CPT | ELG1 repair inh
Cc1ccc(Cl)cc1NC(=O)C(C)N(C)Cc1ccc2c(c1)OCCO2 (stereo not drawn) | . | . | -12% | . | . | .
CC1(C)CCC[C@]2(C)[C@H]3Cc4cc(O)ccc4O[C@]3(C)CC[C@@H]12 | . | . | ? | 18µM* | ? | 19%
CCOc1ccc(-c2csc(/C(C#N)=C/c3ccc(Br)cc3)n2)cc1 | . | . | -15% | -9% | -17% | .
COc1ccc(Cl)cc1NC(=O)Cn1c(=O)n(Cc2cccs2)c(=O)c2cccnc21 | . | . | -20% | ? | 18µM* | .
CC(=O)c1ccc(OC2(C)CCN(Cc3ccc4ccccc4c3)C2)cc1 (stereo not drawn) | . | . | -3% | -22% | ? | .
C=CCn1c(-c2ccccc2[N+](=O)[O-])n[nH]c1=S | ? | 3.2µM* | 0% | -5% | -17% | -1%
CCN(CC)S(=O)(=O)c1cc(C(=O)NC2CCCCC2)ccc1C | -16% | 8% | 0% | ? | ? | ?
Cc1cccc(-c2nnn3c2nc(NCc2ccc4c(c2)OCO4)c2ccccc23)c1 | . | . | ? | 23µM* | ? | .
CC1CN(C(=O)CCC(=O)NCCCN2CCN(Cc3ccccc3)CC2)c2cc(Cl)ccc2O1 (stereo not drawn) | 1% | 8% | -19% | 21µM* | ? | 8%
CC1=CC(C)(C)NC(=S)N1C(C)c1ccccc1 (stereo not drawn) | 4µM* | 2.2µM* | ? | ? | ? | 14%
CCOC(=O)c1ccc(NC(=O)c2ccc3c(c2)c(C)c(C)n3Cc2ccc(F)cc2)cc1 | . | . | -9% | 9.2µM* | 8.2µM* | .
COc1ccc(CCNc2nc3ccccc3c3nc(-c4cccc(C)c4)nn23)cc1OC | . | . | -1% | ? | 7.3µM* | .
CSC1=NCCN1C(=O)c1ccc(S(=O)(=O)N2CCCCC2)cc1 | -1% | 9% | 1% | ? | ? | -9%
CCC(C)c1ccccc1N1CC(C(=O)Nc2cccc(S(=O)(=O)N3CCOCC3)c2)CC1=O (stereo not drawn) | ? | ? | 138% | 18µM* | 18µM* | -7%
CCOc1ccc(CC(=O)Nc2cccc(-c3ccc4nnc(C)n4n3)c2)cc1 | -9% | -40% | 11% | ? | ? | ?
COc1cc(OC)cc(C(=O)Nc2nc(CC(=O)NCc3ccc(F)cc3)cs2)c1 | . | . | ? | 12µM* | 8.2µM* | ?
N#Cc1cc2ccccc2nc1SCc1ccccn1 | ? | 6.3µM* | -4% | -19% | -1% | ?
CCC(C(=O)NC(C)C)c1ccccc1 (stereo not drawn) | . | . | 2% | . | . | .
OC1CN(Cc2ccccc2)CCN(c2nc(-c3ccccc3)no2)C1 (stereo not drawn) | . | . | -2% | . | . | .
O=C(Nc1cccc(F)c1)C1CCN(S(=O)(=O)c2ccc3[nH]c4c(c3c2)CCCCC4)CC1 | . | . | -21% | ? | ? | .
C=CCNC(=S)NC(C)c1ccccc1 (stereo not drawn) | . | . | -14% | . | . | .
